GLD-1 TGE inh – GLD-1/TGE RNA complex disruptors, primary screen, biochemical, fluorescence polarization; Female germline-specific tumor suppressor gld-1 (Caenorhabditis elegans), Q17339; purified GLD-1 + fluorescein TGE RNA; inhibition, % at 5.96 µM; 320,000 tested, 0.44% active;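 active = percent inhibition above a per-plate cutoff, the plate mean of test compounds plus 3 SD, cut at about 30% in these data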
Mcl1-Bid inh – Mcl-1/Bid binding inhibitors, primary screen, biochemical, TR-FRET, 1536-well. AID 1021, 2008. TR-FRET Mcl-1/Bid-Dy647 peptide binding. inhibition, % at 21.7 µM. 220,000 tested, 0.97% active. Induced myeloid leukemia cell differentiation protein Mcl-1 (Homo sapiens), Q07820;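 active = compounds that cut the binding signal by more than half at the single screening dose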;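 note: His-tagged Mcl-1 with europium anti-His antibody binding Bid BH3 peptide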
Target sequence (Q07820 whole entry, looked up): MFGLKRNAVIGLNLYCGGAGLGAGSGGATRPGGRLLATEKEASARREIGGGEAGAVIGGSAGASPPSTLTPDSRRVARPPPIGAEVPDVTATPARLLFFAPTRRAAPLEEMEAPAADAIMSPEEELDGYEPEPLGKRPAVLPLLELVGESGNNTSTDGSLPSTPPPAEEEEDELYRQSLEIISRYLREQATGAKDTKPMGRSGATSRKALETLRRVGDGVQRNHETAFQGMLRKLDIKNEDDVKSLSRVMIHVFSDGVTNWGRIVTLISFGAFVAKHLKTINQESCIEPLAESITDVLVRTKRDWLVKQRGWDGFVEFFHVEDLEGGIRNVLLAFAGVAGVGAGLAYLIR
MCL1 BIM primary – inhibitors of MCL1 binding to BIM-BH3, primary screen, biochemical, fluorescence polarization. Induced myeloid leukemia cell differentiation protein Mcl-1 (Homo sapiens), Q07820. GST-MCL1 / FITC-Bim-BH3 fluorescence polarization. 320,000 tested, 0.68% active. inhibition, % at 10.9 µM;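 active = inhibition above the mean inhibition of all tested compounds plus 3 SD, set per campaign, cut at about 40% in these data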;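 note: higher means more loss of mP so more displacement of Bim peptide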
Bim-Mcl-1 – inhibitors of Bim peptide binding to Mcl-1, primary screen, biochemical, bead-based flow cytometry, multiplex. inhibition, % at 10 µM. 190,000 tested, 0.1% active. Bim peptide-Mcl-1 binding. AID 1009, 2008. Induced myeloid leukemia cell differentiation protein Mcl-1 (Homo sapiens), Q07820; in the data active = inhibition above about 40%
Bcl-xL primary – inhibitors of human Bcl-xL, primary screen, biochemical, fluorescence polarization, HTS; 320,000 tested, 0.7% active; Bcl-2-like protein 1 (Homo sapiens), Q07817; inhibition, % at 10.9 µM; AID 2129, 2009; GST-Bcl-xL / FITC-Bim BH3 peptide fluorescence polarization;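 active = inhibition above the mean of all tested compounds plus 3 SD, cutoff set per campaign, cut at about 30% in these data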;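 note: inhibitors lower millipolarization by displacing the labeled peptide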
Mcl1 Noxa PPI – Mcl-1/Noxa binding inhibitors, primary screen, biochemical, TR-FRET, 1536-well; Induced myeloid leukemia cell differentiation protein Mcl-1 (Homo sapiens), Q07820; TR-FRET Mcl-1/Noxa peptide binding, 2 h; inhibition, % at 21.7 µM; 220,000 tested, 1.5% active;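 active = compounds that cut the protein-peptide binding signal by more than 50% relative to plate controls in a single-dose test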;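 note: His-tagged Mcl-1 with rhodamine Noxa BH3 peptide and terbium anti-His antibody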
GLD1 RNA confirm – GLD-1/TGE RNA binding inhibitors, retest, confirmation, biochemical, fluorescence polarization, triplicate. shares compounds with GLD-1 TGE inh. GLD-1/FL-TGE RNA fluorescence polarization. inhibition, % at 5.96 µM. 550 tested, 10% active. AID 2459, 2010;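 active = average inhibition across triplicates above the hit cutoff set in the primary screen, cut at about 32% in these data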
Each line names hits and unclear results; the compound was inactive in the other large screens (follow-up assays come after a bar, where shown). Rows were chosen to be rich in hits. Some 2.3% of all compounds tested hit in one or more screens of this group.

COc1ccc(CNS(=O)(=O)c2ccc(Br)s2)cc1	none (no result: Mcl1-Bid inh, Bim-Mcl-1, Mcl1 Noxa PPI)
O=C(O)c1cccc(NC(=O)c2ccc3c(c2)C(=O)N(C2CCCCC2)C3=O)c1	none (no result: Mcl1-Bid inh, Bim-Mcl-1, Mcl1 Noxa PPI)
COc1ccc(/C=C(\CC(=O)O)c2nc3ccccc3s2)cc1O	GLD-1 TGE inh 55 | GLD1 RNA confirm 39
CC(=O)COc1ccc2c(c1C)O/C(=C\c1ccco1)C2=O	none (no result: Mcl1-Bid inh, Bim-Mcl-1, Mcl1 Noxa PPI)
CCOc1ccc(Nc2nnc(SCc3nc4ccccc4c(=O)[nH]3)s2)cc1	none (no result: Bim-Mcl-1)
O=C1C2CC=C(Cl)CC2C(=O)N1CCc1ccccc1 (stereo unspecified)	GLD-1 TGE inh 42.6, MCL1 BIM primary 40.7, Bcl-xL primary 33.0 | GLD1 RNA confirm inactive
CCn1c(O)c(C2=c3ccccc3=NC2=O)c2cc(Br)ccc21	none
CCN(CC)c1ccc(NC(=O)c2cccnc2)c(C)c1	none
CC1(C)CC(=O)C2=C(C1)Nc1ccccc1NC2c1ccc(F)cc1 (stereo unspecified)	GLD-1 TGE inh 35, MCL1 BIM primary 45, Bcl-xL primary 46 (no result: Mcl1-Bid inh, Bim-Mcl-1, Mcl1 Noxa PPI) | GLD1 RNA confirm inactive
O=C1c2ccccc2C(=O)c2c(O)c(O)cc(O)c21	GLD-1 TGE inh 70 (no result: Mcl1-Bid inh, MCL1 BIM primary, Bim-Mcl-1, Bcl-xL primary, Mcl1 Noxa PPI) | GLD1 RNA confirm 43
Cc1ccc(S(=O)(=O)N[C@H](C(=O)Oc2ccc3c(C(F)(F)F)cc(=O)oc3c2)c2ccccc2)cc1	GLD-1 TGE inh 50, MCL1 BIM primary 45, Bcl-xL primary 45 | GLD1 RNA confirm 44
CC(=O)N1CCN(c2nc3ccc([N+](=O)[O-])cc3s2)CC1	none (no result: Mcl1-Bid inh, Bim-Mcl-1, Mcl1 Noxa PPI)

Screening data as filed in PubChem.
